Results as given in the supplement of paper PMC7801607.

Experiments:
CHO = test: % viability of CHO cells (MTT); higher = less toxic; settings: 48 h
Summary of the method: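 CHO cells were seeded at 10^6 cells/well in 200 µL and left overnight to attach. The medium was then replaced with fresh medium containing compound at 2 or 20 µM for 48 h. Survival was read colorimetrically with the tetrazolium (MTT) assay. Percent viability was expressed relative to untreated cells.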

HepG2-A16-CD81 = test: % inhibition of HepG2 viability (CellTiter-Glo); higher = more toxic; settings: 5 µM;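 also: HepG2-A16-CD81 hepatoma cells plated as in the liver-stage assay but without sporozoites, with DMSO wells as negative and 25 µM puromycin as positive control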
[1] = test system: Plasmodium falciparum NF54 stage IV/V gametocytes; test: % inhibition of gametocyte viability (PrestoBlue); higher = more inhibition; settings: 48 h
Summary of the method: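 Stage IV/V NF54 gametocytes (2% gametocytaemia, 5% haematocrit, 100 µL/well) were exposed to compound at 1 or 5 µM. Incubation was 48 h at 37 °C, stationary and hypoxic, followed by 10 µL PrestoBlue for 2 h. Fluorescence at 612 nm was read on 70 µL of transferred supernatant. Percent inhibition of gametocyte viability was normalised to DMSO and kill controls from a single run.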

[2] = test system: Plasmodium falciparum NF54 asexual blood stage; test: % inhibition of asexual blood stage proliferation (pLDH); higher = more inhibition; settings: 72 h
Summary of the method: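 Plasmodium falciparum NF54 ring-stage cultures (1% haematocrit, 2% parasitaemia) were exposed to compound at 2 or 20 µM in 96-well plates. Incubation was 72 h at 37 °C under 4% CO2, 3% O2 and 93% N2. Survival was read colorimetrically at 620 nm with the parasite lactate dehydrogenase assay. Percent inhibition of asexual proliferation was normalised to DMSO and kill controls, and the screen was run on two separate occasions.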

[3] = test system: Plasmodium falciparum NF54 stage IV/V gametocytes; test: % inhibition of gametocyte viability (ATP bioluminescence); higher = more inhibition; settings: 24 h
Summary of the method: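 In 96-well plates, compound at 1 or 5 µM was added to 30,000 density-gradient-enriched stage IV/V NF54 gametocytes per well and incubated for 24 h at 37 °C. ATP readout used the Promega BacTiter Glo bioluminescence system. Percent inhibition of gametocyte viability comes from a single run, normalised to control wells.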

[4] = test system: Plasmodium falciparum NF54 stage IV/V gametocytes; test: % inhibition of gametocyte viability (luciferase reporter); higher = more inhibition; settings: 48 h
Summary of the method: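 Luminescence from 30 µL lysate combined with 30 µL Promega luciferin substrate was recorded on a GloMax-Multi+ reader using 10 s integration. The lysate came from stage IV/V NF54-Pfs16-GFP-Luc gametocytes (2% gametocytaemia, 2% haematocrit) held with compound at 1 or 5 µM for 48 h at 37 °C under stationary, hypoxic conditions. Percent inhibition was normalised against controls run once.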

SMILES	% viability of CHO cells (CHO; 2 µM) [%]	% viability of CHO cells (CHO; 20 µM) [%]	% inhibition of HepG2 viability (HepG2-A16-CD81) [%]	% inhibition of gametocyte viability ([1]; 1 µM) [%]	% inhibition of gametocyte viability ([1]; 5 µM) [%]	% inhibition of asexual blood stage proliferation ([2]; 2 µM) [%]	% inhibition of asexual blood stage proliferation ([2]; 20 µM) [%]	% inhibition of gametocyte viability ([3]; 1 µM) [%]	% inhibition of gametocyte viability ([3]; 5 µM) [%]	% inhibition of gametocyte viability ([4]; 1 µM) [%]	% inhibition of gametocyte viability ([4]; 5 µM) [%]
C[C@H](c1cccc2ccccc12)N(C)Cc1ccccc1	98.5	116	0.334	6.61	7.59	9.39	18.9	< 0	< 0	< 0	< 0
COc1ccccc1NC(=O)c1ccccc1Sc1ccc([N+](=O)[O-])cc1	85.2	108	-1.52	17.1	14.1	-1.69	81	7.24	1.71	3.21	8.85
CC1CCc2c(N3CCC(O)CC3)c(F)cc3c(=O)c(C(=O)O)cn1c23 (stereo not given)	84.2	87.6	2.9	< 0	11.7	69.7	98.8	< 0	< 0	1.04	6.66
Cc1cccc(C)c1C(=O)Nc1nc(-c2ccccn2)cc2ccccc12	104	17.3	32.4	13.5	53.2	79.3	104	73.4	90.8	< 0	68.3
Oc1c(C(Nc2ccccn2)c2ccccc2)ccc2cccnc12 (stereo not given)	115	68.7	10.2	49	26.9	71.8	88.8	< 0	40.6	0.252	33.3
O=C(/C=C/n1cnc(-c2cc(C(F)(F)F)cc(C(F)(F)F)c2)n1)NNc1cnccn1	102	103	-11.2	11.2	-0.3	-23.5	56.5	0.272	< 0	0.0379	< 0
CC(N)C(=O)NC(CCCCN)C(=O)NC(CCCNC(=N)N)C(=O)NC(Cc1c[nH]cn1)C(=O)NC(Cc1c[nH]cn1)C(=O)NCC(=O)NC(Cc1ccc(O)cc1)C(=O)NC(CCCCN)C(=O)NC(CCCNC(=N)N)C(=O)NC(CCCCN)C(=O)NC(Cc1ccccc1)C(=O)NC(Cc1c[nH]cn1)C(N)=O (stereo not given)	105	102	-0.769	< 0	14.3	10.1	17.2	< 0	< 0	< 0	< 0
CC(C)(C)OC(=O)NCc1ccc(C(=O)N[C@H]2CCOC2=O)cc1	96.9	115	14.5	5.05	< 0	18.3	17.2	< 0	< 0	< 0	< 0
Clc1cccc(-c2nnc(-c3ccccc3)o2)c1	98.4	113	-5.12	< 0	< 0	9.27	15.9	< 0	< 0	< 0	30.2
O=C1NC(=S)N/C1=C\c1cc(Br)cc(Br)c1O	91.8	63.5	-2.5	1.86	< 0	10.8	17.1	< 0	< 0	< 0	< 0
O=c1cc(NCCCN[C@@H]2CCOc3c(Br)cc(Br)cc32)[nH]c2ccsc12	275	54.3	21.6	17.8	12.4	42.9	78.3	< 0	< 0	< 0	11.8
C=CCc1cc(Cc2cnc(N)nc2N)cc(OC)c1O	89.2	105	7.8	12.8	29.7	29.1	76.8	< 0	< 0	< 0	< 0
O=C(NC1CCCc2c1[nH]c1ccc(Cl)cc21)c1ccccn1 (stereo not given)	96.3	102	20.7	< 0	6.95	20.6	37.5	< 0	< 0	< 0	< 0
O=C(Nc1nnc(-c2ccc(Cl)cc2)o1)c1nc2ccccc2s1	111	92.6	0.777	6.81	13.9	73.6	91.4	1.06	< 0	1.1	< 0
COC1CC2CCC(C)C(O)(O2)C(=O)C(=O)N2CCCCC2C(=O)OC(C(C)CC2CCC(OCCO)C(OC)C2)CC(=O)C(C)/C=C(\C)C(O)C(OC)C(=O)C(C)CC(C)/C=C/C=C/C=C/1C (stereo not given)	92.8	106	1.51	< 0	4.18	26.6	90.3	2.16	37.2	15	4.08
C[Si]1(C)CCN(Cc2cc(-c3ccc(Cl)cc3)n(-c3ccc(Cl)cc3)n2)CC1	108	71.6	5.65	28.8	68.7	57	59.2	3.88	81	3.92	31.2
O=C(O)COc1cccc2c1CC[C@](O)(COC(=O)N(c1ccccc1)c1ccccc1)C2	92.5	105	-9.51	23.2	25.8	11.3	-4.41	< 0	< 0	1.62	< 0
COC(=O)Nc1nc2cc(Sc3ccccc3)ccc2[nH]1	103	101	32.9	< 0	11.8	-7.16	5.37	3.38	< 0	< 0	< 0
COc1cc(Cc2cnc(N)nc2N)c2c(c1OC)OC(C1CC1)C=C2 (stereo not given)	103	67.7	-4.44	36.3	6.68	13	34	1.06	< 0	35.9	1.69
N[C@H](CCC(=O)N[C@@H](Cc1c[nH]c2ccccc12)C(=O)O)C(=O)O	116	57.6	-8.85	< 0	3.44	28.8	43.7	4.77	< 0	6.42	< 0

SMILES	% viability of CHO cells (CHO; 2 µM) [%]	% viability of CHO cells (CHO; 20 µM) [%]	% inhibition of HepG2 viability (HepG2-A16-CD81) [%]	% inhibition of gametocyte viability ([1]; 1 µM) [%]	% inhibition of gametocyte viability ([1]; 5 µM) [%]	% inhibition of asexual blood stage proliferation ([2]; 2 µM) [%]	% inhibition of asexual blood stage proliferation ([2]; 20 µM) [%]	% inhibition of gametocyte viability ([3]; 1 µM) [%]	% inhibition of gametocyte viability ([3]; 5 µM) [%]	% inhibition of gametocyte viability ([4]; 1 µM) [%]	% inhibition of gametocyte viability ([4]; 5 µM) [%]
Nc1nc(O)ncc1F	118	21.7	0.135	3.77	< 0	-11	-2.89	< 0	< 0	< 0	< 0
CCCCCOc1ccc(/C=C2\Oc3c(ccc(O)c3O)C2=O)c(O)c1	123	127	3.16	< 0	< 0	2.75	90.6	< 0	< 0	< 0	< 0
Cc1cc(NS(=O)(=O)c2ccc(-c3ccc(F)cc3F)cc2)no1	95.4	116	1.14	2.55	66.2	-0.00494	-3.92	0.517	< 0	< 0	< 0
Cc1c(F)cccc1NC(=O)Nc1ccc(Cl)c(S(=O)(=O)[C@H]2CCCNC2)c1O	115	118	-8.8	< 0	< 0	15.9	41.5	8.93	< 0	0.356	< 0
CC[C@@]1(O)C(=O)OCc2c1cc1n(c2=O)Cc2cc3c([N+](=O)[O-])cccc3nc2-1	128	99.3	65.7	< 0	< 0	10.9	66.6	5.04	< 0	< 0	< 0
CC[C@H]1OC(=O)[C@H](C)[C@@H](O[C@H]2C[C@@](C)(OC)[C@@H](O)[C@H](C)O2)[C@H](C)[C@@H](O[C@@H]2O[C@H](C)C[C@H](N(C)C)[C@H]2O)[C@](C)(O)C[C@@H](C)C(=O)[C@H](C)[C@@H](O)[C@]1(C)O	90.8	55.1	3.5	21	21	-1.14	14.1	< 0	< 0	< 0	< 0
CO/N=C(\C(=O)N[C@@H]1C(=O)N2C(C(=O)OCOC(=O)C(C)(C)C)=C(/C=C\c3scnc3C)CS[C@H]12)c1csc(N)n1	146	60.3	-3.45	< 0	1.37	7.74	37.7	0.449	5.98	< 0	22.6
COc1ccc(COc2cc3oc(=O)c4cc(C(C)O)ccc4c3cc2OC)cc1 (stereo not given)	81.5	74.4	6.8	11	11.6	35.7	80.4	6.77	< 0	< 0	< 0
COc1cc2c(O)c3c(c(-c4ccc5c(c4)OCO5)c2cc1OC)C(=O)OC3	98	86.4	58.9	13	17.7	44.2	99.9	< 0	< 0	< 0	< 0
C[C@H](Cn1cnc2c(N)ncnc21)OCP(=O)(O)O	89.8	99.9	-1.34	10.5	17.7	-36.5	46.2	5.56	< 0	9.2	< 0
O=C(Cn1cnc2ccccc2c1=O)Nc1ccccc1	100	84.1	-0.425	27.9	25.4	29.5	71.5	1.88	< 0	2.6	1.55
O=C(NN1C(=O)[C@@H]2C3C=CC([C@H]4C[C@@H]34)[C@@H]2C1=O)c1ccc(C(F)(F)F)cc1	97.4	120	-2.51	< 0	< 0	4.37	23	1.06	< 0	< 0	4.75
O=C(Nc1ccccc1C(=O)O)c1cccc(Oc2ccccc2)c1	113	61	6.41	37.4	5.84	-5.74	-12.5	< 0	< 0	< 0	< 0
CCCCc1ccc(S(=O)(=O)Nc2cc(C)on2)cc1	106	124	15.2	18	10.4	84.8	64.2	2.13	< 0	< 0	< 0
O=c1oc2ccc(Br)cc2cc1CSc1ncc[nH]1	112	73.8	3.9	11.2	7.96	-5.59	79	6.38	5.34	4.59	< 0
CCc1cc(O)c(Oc2cccnc2N)cc1F	64.8	62.9	-0.638	< 0	< 0	8.28	20.8	< 0	< 0	< 0	< 0
Nc1cccc(-c2nc(N)nc(NC3Cc4ccccc4C3)n2)c1	96.5	75.1	12.8	< 0	< 0	-7.13	22.3	< 0	< 0	< 0	< 0
O=C(Nc1[nH]c(=O)ncc1F)c1ccccc1	103	106	1.79	1.43	5.2	2.42	1.98	< 0	< 0	< 0	< 0
CCN(CC)S(=O)(=O)c1ccc(Cl)c(C(=O)Nc2sc3c(c2C#N)CCCC3)c1	100	109	20.9	< 0	< 0	0.194	18.9	< 0	< 0	< 0	9.16
Nc1ccc2oc(=O)ccc2c1I	72.9	60	-2.48	< 0	< 0	29.8	37.3	< 0	< 0	3.24	2.65
